Compound activity (PubChem)
GPR151 ag = activators of human GPR151; actives 1% (n = 650,000); Q8TDV0; PathHunter beta-arrestin GPR151 cells, luminescence; activation, % at 11.2 µM; in the data active = activation above about 4.9%;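 note: 0% = median of compound wells and 100% = cells with positive control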
TEAD-YAP inh = TEAD-YAP interaction inhibition. HEK-TIYL cells, TEAD-Gal4/YAP UAS-luciferase luminescence. inhibition, % at 9.12 µM. actives 1.4% (n = 640,000). AID 1259422; in the data active = inhibition above about 32%;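 note: 0% = median of test compound wells and 100% = reference inhibitor wells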
FBW7 act = activators of human E3 ligase FBW7; Q969H0; AlphaScreen FBW7–phospho-cyclin E peptide binding, activator screen; normalized activity (activation), % at 26.1 µM; actives 0.13% (n = 650,000); AID 1259310; in the data active = normalized activity above about 1.9%;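 note: purified mutant Fbw7 with reduced substrate affinity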
MITF primary = human MITF inhibition, primary screen; AlphaScreen MITF homodimerization, bead proximity signal; O75030; inhibition, % at 2.6 µM; actives 0.91% (n = 650,000); in the data active = inhibition above about 50%;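 note: 0% = vehicle wells with protein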
Target sequence (O75030 whole entry, looked up): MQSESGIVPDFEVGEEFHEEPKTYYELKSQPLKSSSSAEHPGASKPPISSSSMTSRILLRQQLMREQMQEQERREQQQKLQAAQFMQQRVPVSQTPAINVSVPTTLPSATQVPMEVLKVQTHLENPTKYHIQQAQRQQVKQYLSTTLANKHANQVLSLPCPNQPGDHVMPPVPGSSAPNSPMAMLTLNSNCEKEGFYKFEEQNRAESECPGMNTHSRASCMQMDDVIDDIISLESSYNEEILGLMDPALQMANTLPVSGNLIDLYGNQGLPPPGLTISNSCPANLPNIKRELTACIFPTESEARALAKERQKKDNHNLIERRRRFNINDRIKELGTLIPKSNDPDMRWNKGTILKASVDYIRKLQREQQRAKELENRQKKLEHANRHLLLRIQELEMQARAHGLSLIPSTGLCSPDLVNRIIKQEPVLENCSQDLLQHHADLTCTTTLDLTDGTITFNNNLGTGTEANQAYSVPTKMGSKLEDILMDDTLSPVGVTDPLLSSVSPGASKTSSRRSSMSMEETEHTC
* = called active by the depositor. An excerpt weighted towards active compounds, which were near 3.5% of everything screened.

SMILES	GPR151 ag	TEAD-YAP inh	FBW7 act	MITF primary
Cc1cc(N)n(-c2ccccc2C(F)(F)F)n1	0.2	5.5	0.0	14.6
O=C(CN1CCN(CC(=O)Nc2ccc(OCc3ccccc3)cc2)CC1)Nc1ccc(F)cc1	-0.9	18.8	0.0	3.5
COCCn1c(=NC(=O)c2ccccc2OC)sc2ccccc21	0.0	9.9	0.0	2.6
O=C(CCC1CCCC1)N1CCN(C(=O)c2cccc(F)c2)CC1	-0.8	-10.0	0.1	-12.3
O=C(NCCO)c1csc(NCCN2CCOCC2)n1	0.6	9.4	0.0	8.4
CCOC(=O)c1sc2nc(SCc3csc4ccc(Cl)cc34)n(Cc3ccc4c(c3)OCO4)c(=O)c2c1C	0.3	-6.0	0.0	-5.0
O=C(c1ccccc1F)N1CCN(CC2CC3C=CC2C3)CC1 (stereo unspecified)	0.0	5.0	-0.1	39.4
COc1ccc(Nc2cc(-c3cncc(-c4ccc(OC)cc4)c3)nc(C)n2)cc1	2.1	-4.0	0.1	6.6
NC(=O)c1cc(S(=O)(=O)N2CCOCC2)ccc1O	-1.4	-9.8	0.2	7.8
Cc1ccc(Nc2c(-c3ccccc3)c(=O)c2=O)cc1F	-1.6	35.3*	0.0	9.5
O=S(=O)(c1ccc(Cl)c(Cl)c1)N1CCc2ccccc21	1.2	14.3	0.0	-6.9
OC1CCN(c2cccc(-c3ccnc(Nc4ccc(-n5ccnn5)cc4)n3)c2)CC1	-0.5	36.8*	0.0	-2.9
CN(C(=O)c1coc(=O)c2ccccc12)c1ccccc1F	0.0	10.1	0.0	-2.3
COc1cc(/C=C(/C#N)C(=O)Nc2ccc(O)cc2)cc(I)c1O	0.3	50.3*	-0.1	-6.9
Cc1cc(C(=O)N/N=C/c2ccc(OC(F)F)cc2)c2ccccc2n1	1.9	54.5*	-0.2	-0.1
O=C(CCl)Nc1ccc2c(c1)OC(F)(F)O2	0.5	36.8*	0.2	15.1
O=C(NNS(=O)(=O)c1ccc(Br)cc1)Nc1ccc([N+](=O)[O-])cc1	-0.8	11.9	0.5	3.3
COc1ccc(C)cc1NS(=O)(=O)c1cccc(C(=O)O)c1	-0.3	-2.0	1.9*	19.0
COc1cc(Cl)c(C)cc1NC(=O)COC(=O)C(CC(C)C)NC(N)=O (stereo unspecified)	0.0	-3.7	-0.1	-16.4
Cc1nc2ccccc2n1Cc1nnc(-c2ccccc2)o1	1.7	39.8*	0.0	4.0
Cn1nc2c(c1NC(=O)C1CCCN(S(=O)(=O)c3ccc(Cl)s3)C1)CCC2 (stereo unspecified)	0.5	33.4*	0.0	2.2
O=[N+]([O-])c1ccc2ncnc(Nc3ccc(F)cc3F)c2c1	0.4	35.2*	-0.1	-6.8
Oc1cccc(Nc2nc(-c3ccncc3)cs2)c1	-0.9	3.1	-0.2	6.0
COc1ccc2cc(-c3csc(N)n3)ccc2c1	-5.3	32.4*	-0.1	10.0
CC(=O)OC1c2cc(C)ccc2NC(c2ccc(F)cc2)C1(C)C (stereo unspecified)	0.4	33.8*	-0.2	8.8
SMILES	GPR151 ag	TEAD-YAP inh	FBW7 act	MITF primary
CN(C)CCCN(C(=O)c1ccc2c(c1)OCCO2)c1nc2c(F)cc(F)cc2s1	0.0	-27.0	-0.1	15.1
Cc1ccccc1C(=O)/C=c1\[nH]c(=O)/c(=C\c2cccc(O)c2)s1	0.3	56.9*	-0.2	4.0
O=C(c1cccc(F)c1)N1CCN(Cc2cccc(Br)c2)CC1	0.2	10.8	0.1	50.0
CSc1ccc(/C=C2/N=C(c3cccc([N+](=O)[O-])c3)OC2=O)cc1	-1.3	4.7	0.8	-1.7
Cc1nc2ccccc2n1CC1CCN(C(=O)Nc2ccccc2)CC1	0.8	-0.6	-0.1	43.4
CC(=O)N1CCc2c(sc(NC(=O)/C=C/c3cccs3)c2C#N)C1	0.1	58.0*	-0.1	8.9
CCC(C)(C)NC(=O)C1CCN(S(=O)(=O)c2ccc(C)cc2)CC1	0.9	73.5*	-0.1	-2.2
COc1cc2nc(N3CCCC(O)C3)c(CNC3CCC(O)CC3)cc2c(OC)c1OC (stereo unspecified)	-0.2	-4.0	-0.1	-11.8
Nc1cccc(-c2cnc3c(Nc4ccccc4)nccn23)c1	-1.6	87.9*	1.8	18.8
Cc1cc2ncc(-c3[nH]ncc3[N+](=O)[O-])cn2n1	4.4	2.0	0.1	8.3
C#CC(C)(C)NC(=O)CN(c1ccc(OC)cc1)S(=O)(=O)c1ccccc1	-0.8	1.9	0.1	20.9
